In PubChem BioAssay (EPA / NIEHS):
The source made the active and inactive calls. Rule for the calls: active = hit-call score of the fitted dose curve at least 0.9, where 1 is the maximum; inactive = score below 0.9.

How the values were obtained:
[1] = ATG_CRE_CIS: Attagene CIS-FACTORIAL HepG2 Assay for human cAMP Responsive Element (CRE) binding protein 3 (AID 2282926); conditions: HepG2 CRE cis-reporter, Attagene multiplexed mRNA; actives raise or lower the signal
In short: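 Human liver HepG2, transient MRTU transfection, 24 h compound exposure. Total RNA → oligo(dT) RT → PCR → 6-FAM primer extension → HpaI cut → CE. Activity called both directions vs DMSO.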

[2] = target: CCAAT/enhancer-binding protein beta (Homo sapiens) (UniProt P17676); experiment: ATG_C_EBP_CIS: Attagene CIS-FACTORIAL HepG2 Assay for human CCAAT/Enhancer Binding Protein (C/EBP) beta (AID 2282927); conditions: HepG2 Attagene cis-factorial transcription factor reporter; actives raise or lower the signal
CCAAT/enhancer-binding protein beta (Homo sapiens), sequence (P17676 whole entry, looked up): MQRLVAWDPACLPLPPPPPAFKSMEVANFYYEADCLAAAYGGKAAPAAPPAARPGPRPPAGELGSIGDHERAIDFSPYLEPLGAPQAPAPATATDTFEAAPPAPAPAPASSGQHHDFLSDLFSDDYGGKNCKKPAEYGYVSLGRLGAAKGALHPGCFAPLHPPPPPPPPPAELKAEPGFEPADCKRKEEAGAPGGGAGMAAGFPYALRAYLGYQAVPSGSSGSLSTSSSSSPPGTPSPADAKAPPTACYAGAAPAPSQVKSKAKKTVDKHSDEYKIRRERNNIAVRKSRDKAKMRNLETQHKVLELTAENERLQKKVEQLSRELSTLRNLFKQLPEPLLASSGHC
In short: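 RT-PCR/capillary electrophoresis fluorescence of reporter mRNA, 24 h post-dose, in HepG2 cells carrying transfected cis-promoter reporter units. Bidirectional curve fitting against DMSO baseline captures gain or loss of signal.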

[3] = ATG_CMV_CIS: Attagene CIS-FACTORIAL HepG2 Assay for human CMV (Internal Marker) (AID 2282928); conditions: HepG2 CMV promoter reporter, transcription factor profiling; actives raise or lower the signal;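 note: endpoint acts as a background internal control marker rather than a target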
In short: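 HepG2 cells transiently transfected with multiple cis-regulated reporter units; 24 h compound exposure. Reporter mRNA quantified by RT-PCR, 6-FAM primer-extension labeling, HpaI digestion and capillary electrophoresis; bidirectional fitting against DMSO baseline.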

[4] = ATG_DR4_LXR_CIS: Attagene CIS-FACTORIAL HepG2 Assay for human Liver X Receptor (LXR), DR4 submotif (AID 2282929); conditions: HepG2 Attagene DR4 cis-reporter, mRNA transcription; actives raise or lower the signal
In short: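 HepG2, transient MRTU transfection, cis-element (DR4) promoter; 24 h compound exposure; total RNA → oligo(dT) RT → PCR → 6-FAM primer extension → HpaI cut → CE. Gain/loss vs DMSO, bidirectional fit.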

[5] = target: Aryl hydrocarbon receptor (Homo sapiens) (UniProt P35869); experiment: ATG_Ahr_CIS: Attagene CIS-FACTORIAL HepG2 Assay for human Aryl Hydrocarbon Receptor (Ahr) (AID 2282930); conditions: HepG2 AhR cis-factorial reporter transcription; actives raise or lower the signal
Aryl hydrocarbon receptor (Homo sapiens), sequence (P35869 whole entry, looked up): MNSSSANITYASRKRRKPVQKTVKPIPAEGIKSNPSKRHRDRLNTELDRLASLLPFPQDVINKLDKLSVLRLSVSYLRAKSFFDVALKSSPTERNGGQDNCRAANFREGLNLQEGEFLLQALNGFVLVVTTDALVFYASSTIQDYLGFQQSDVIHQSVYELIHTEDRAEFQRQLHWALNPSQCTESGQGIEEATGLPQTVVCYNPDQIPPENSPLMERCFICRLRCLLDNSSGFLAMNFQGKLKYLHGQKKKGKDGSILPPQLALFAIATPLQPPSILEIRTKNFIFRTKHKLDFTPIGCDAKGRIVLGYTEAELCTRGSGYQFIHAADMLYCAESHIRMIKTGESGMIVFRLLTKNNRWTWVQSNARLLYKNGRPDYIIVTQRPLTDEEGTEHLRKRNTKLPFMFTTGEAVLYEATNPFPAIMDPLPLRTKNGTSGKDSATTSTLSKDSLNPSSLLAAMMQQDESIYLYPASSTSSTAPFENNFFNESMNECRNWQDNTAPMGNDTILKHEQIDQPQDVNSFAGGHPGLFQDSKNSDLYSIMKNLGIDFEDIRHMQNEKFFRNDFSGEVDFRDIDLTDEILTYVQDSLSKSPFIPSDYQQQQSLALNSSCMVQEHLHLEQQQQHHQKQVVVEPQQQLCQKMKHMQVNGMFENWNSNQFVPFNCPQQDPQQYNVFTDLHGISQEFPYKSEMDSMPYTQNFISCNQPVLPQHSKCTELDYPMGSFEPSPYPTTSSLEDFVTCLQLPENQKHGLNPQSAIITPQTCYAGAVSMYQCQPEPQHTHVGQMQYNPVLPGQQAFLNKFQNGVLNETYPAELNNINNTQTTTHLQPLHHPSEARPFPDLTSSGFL
In short: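 HepG2 cells transiently transfected with cis-element-driven multiplexed reporter transcription units; endogenous transcription factor activity measured as reporter mRNA 24 h after dosing. RT-PCR, 6-FAM labelling, HpaI digestion, capillary electrophoresis; bidirectional fitting versus DMSO baseline.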

[6] = ATG_AP_1_CIS: Attagene CIS-FACTORIAL HepG2 Assay for human Activator Protein 1 (AP-1) (AID 2282931); conditions: HepG2 Attagene cis-factorial AP-1 reporter mRNA; actives raise or lower the signal
In short: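 Transient MRTU transfection of HepG2 → 24 h chemical treatment → RNA isolation, RT-PCR, 6-FAM labelling, HpaI digest → capillary electrophoresis. Fit: bidirectional, DMSO negative control.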

[7] = ATG_AP_2_CIS: Attagene CIS-FACTORIAL HepG2 Assay for human Activator Protein 2 (AP-2) (AID 2282932); conditions: HepG2 AP-2 cis-reporter, Attagene transcription factor profiling; actives raise or lower the signal
In short: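 HepG2 cells were transiently transfected with multiple cis-promoter reporter transcription units and dosed for 24 h. Reporter mRNA was measured by RT-PCR with capillary electrophoresis fluorescence; bidirectional fits relative to DMSO baseline.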

[8] = ATG_BRE_CIS: Attagene CIS-FACTORIAL HepG2 Assay for human Bone Morphogenetic Protein (BMP) Response Element (BRE) (AID 2282933); conditions: HepG2 BMP response element reporter, Attagene transcription factor profiling; actives raise or lower the signal
In short: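 Transient MRTU transfection of human HepG2 liver cells; 24 h compound treatment; total RNA isolated, reverse-transcribed, PCR-amplified, 6-FAM labelled, HpaI-cut, capillary electrophoresis. DMSO = negative control/baseline, bidirectional fit.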

[9] = target: Retinoic acid receptor alpha (Homo sapiens) (UniProt P10276); experiment: ATG_DR5_RAR_CIS: Attagene CIS-FACTORIAL HepG2 Assay for human Retinoic Acid Receptor Alpha (RARE), DR5 submotif (AID 2282934); conditions: HepG2 Attagene cis-factorial RARE DR5 reporter, mRNA; actives raise or lower the signal
Retinoic acid receptor alpha (Homo sapiens), sequence (P10276 whole entry, looked up): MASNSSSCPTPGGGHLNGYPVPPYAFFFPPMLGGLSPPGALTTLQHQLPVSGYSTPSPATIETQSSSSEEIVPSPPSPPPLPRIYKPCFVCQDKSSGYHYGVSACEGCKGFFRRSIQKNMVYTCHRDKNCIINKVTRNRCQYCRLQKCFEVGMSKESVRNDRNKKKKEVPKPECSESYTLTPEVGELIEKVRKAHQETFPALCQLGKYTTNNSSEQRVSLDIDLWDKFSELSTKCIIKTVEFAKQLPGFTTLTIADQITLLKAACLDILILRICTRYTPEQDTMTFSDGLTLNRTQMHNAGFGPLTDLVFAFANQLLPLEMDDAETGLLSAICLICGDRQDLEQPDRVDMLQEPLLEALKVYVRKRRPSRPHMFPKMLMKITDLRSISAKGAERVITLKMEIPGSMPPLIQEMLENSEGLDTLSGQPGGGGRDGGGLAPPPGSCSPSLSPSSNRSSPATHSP
In short: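 HepG2 cells transiently transfected with multiplexed reporter units under cis (DR5 RARE) promoters, so endogenous transcription factor activity is measured. After 24 h compound exposure, reporter mRNA is quantified by RT-PCR with fluorescent labelling and capillary electrophoresis; bidirectional fitting versus DMSO.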

[10] = target: Transcription factor E2F1 (Homo sapiens) (UniProt Q01094); experiment: ATG_E2F_CIS: Attagene CIS-FACTORIAL HepG2 Assay for human E2F Transcription Factor 1 (AID 2282935); conditions: HepG2 Attagene cis-reporter, E2F reporter RNA transcripts; actives raise or lower the signal
Transcription factor E2F1 (Homo sapiens), sequence (Q01094 whole entry, looked up): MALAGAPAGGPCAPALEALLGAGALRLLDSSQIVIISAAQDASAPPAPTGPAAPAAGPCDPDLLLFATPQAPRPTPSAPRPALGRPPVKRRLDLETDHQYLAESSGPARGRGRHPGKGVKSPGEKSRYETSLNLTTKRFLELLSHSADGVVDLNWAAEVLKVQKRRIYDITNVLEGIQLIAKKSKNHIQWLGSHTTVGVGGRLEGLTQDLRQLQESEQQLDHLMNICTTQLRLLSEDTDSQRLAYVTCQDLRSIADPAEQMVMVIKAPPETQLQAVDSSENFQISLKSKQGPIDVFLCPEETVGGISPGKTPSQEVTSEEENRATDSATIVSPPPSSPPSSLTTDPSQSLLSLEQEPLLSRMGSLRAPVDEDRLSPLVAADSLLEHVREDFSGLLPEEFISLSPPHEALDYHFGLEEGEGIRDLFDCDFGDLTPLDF
In short: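 HepG2 cells transiently transfected with multiplexed cis-element reporter units, dosed for 24 h. Reporter mRNA measured by RT-PCR, 6-FAM primer-extension labeling, HpaI digestion and capillary electrophoresis; bidirectional fit versus DMSO baseline.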

[11] = ATG_E_Box_CIS: Attagene CIS-FACTORIAL HepG2 Assay for human Enhancer Box (E-box) (AID 2282936); conditions: HepG2 E-box cis-reporter transcription, actives raise or lower the signal
In short: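 HepG2 cells transiently transfected with multiplexed cis-element reporter units sensing endogenous transcription factor activity; 24 h compound exposure. Reporter mRNA measured by RT-PCR, 6-FAM primer extension, HpaI digestion and capillary electrophoresis; bidirectional fit versus DMSO.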

[12] = ATG_M_61_CIS: Attagene CIS-FACTORIAL HepG2 Assay for M61 Transcription Factor (Internal Marker) (AID 2282937); conditions: HepG2 Attagene CIS-FACTORIAL M61 internal marker reporter; actives raise or lower the signal
In short: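 Human liver HepG2, transient MRTU transfection (cis promoter elements), 24 h compound. Total RNA → oligo(dT) RT → PCR → FAM label → HpaI → CE. Internal background marker; bidirectional fitting, DMSO = baseline.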

[13] = ATG_EGR_CIS: Attagene CIS-FACTORIAL HepG2 Assay for human Early Growth Response 1 (EGR1) (AID 2282938); conditions: HepG2 Attagene CIS-FACTORIAL EGR reporter mRNA; actives raise or lower the signal
In short: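 Transient transfection of human HepG2 with multiple cis-regulated reporter units, chemical exposure 24 h, total RNA isolated. Reverse transcription, PCR, fluorescent labelling and capillary electrophoresis quantify reporter transcripts; activity fitted bidirectionally against DMSO.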

[14] = ATG_M_19_CIS: Attagene CIS-FACTORIAL HepG2 Assay for M19 Transcription Factor (Internal Marker) (AID 2282939); conditions: HepG2 Attagene CIS-FACTORIAL M19 internal marker reporter; actives raise or lower the signal
In short: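 Transfect HepG2 with MRTU reporter library → dose chemical, 24 h → isolate total RNA, reverse-transcribe with oligo(dT) → PCR, 6-FAM label, HpaI cut (2 h, 37 C) → capillary electrophoresis. Bidirectional fit vs DMSO.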

[15] = ATG_ERE_CIS: Attagene CIS-FACTORIAL HepG2 Assay for Estrogen Response Element (ERE) (AID 2282940); conditions: HepG2 ERE cis-reporter, Attagene RNA transcript; actives raise or lower the signal
In short: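 Transient MRTU transfection of human HepG2; cis-element promoters; 24 h dosing; total RNA → RT (oligo dT) → PCR → 6-FAM primer extension → HpaI digest → CE fluorescence. Bidirectional fit, DMSO baseline.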

[16] = ATG_Ets_CIS: Attagene CIS-FACTORIAL HepG2 Assay for human Erythroblast Transformation Specific (ETS) (AID 2282941); conditions: HepG2 ETS cis-reporter transcription, actives raise or lower the signal
In short: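 HepG2 cells transiently transfected with cis-promoter reporter transcription units were dosed for 24 h; reporter mRNA was measured by RT-PCR, 6-FAM primer extension, HpaI digestion and capillary electrophoresis, with bidirectional fitting against DMSO baseline.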

[17] = target: Hepatocyte nuclear factor 3-beta (Homo sapiens) (UniProt Q9Y261); experiment: ATG_FoxA2_CIS: Attagene CIS-FACTORIAL HepG2 Assay for human Forkhead box A2 (FOXA2) (AID 2282942); conditions: HepG2 cis-reporter transcription factor activity, 24 h; actives raise or lower the signal
Hepatocyte nuclear factor 3-beta (Homo sapiens), sequence (Q9Y261 whole entry, looked up): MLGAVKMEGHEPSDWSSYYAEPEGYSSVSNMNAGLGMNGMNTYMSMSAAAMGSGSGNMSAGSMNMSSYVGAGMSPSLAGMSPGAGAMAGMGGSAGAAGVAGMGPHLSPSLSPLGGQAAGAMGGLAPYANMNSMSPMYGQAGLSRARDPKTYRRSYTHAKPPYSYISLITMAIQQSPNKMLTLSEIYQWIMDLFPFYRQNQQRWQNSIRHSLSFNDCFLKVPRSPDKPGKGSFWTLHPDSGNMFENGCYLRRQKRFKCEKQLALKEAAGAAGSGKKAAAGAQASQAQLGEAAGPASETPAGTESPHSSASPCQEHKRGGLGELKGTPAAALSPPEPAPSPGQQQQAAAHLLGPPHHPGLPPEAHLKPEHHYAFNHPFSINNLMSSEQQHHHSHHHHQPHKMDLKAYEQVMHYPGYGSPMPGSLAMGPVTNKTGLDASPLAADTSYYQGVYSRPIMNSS
In short: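 Transient MRTU transfection of HepG2 liver cells; 24 h treatment; total RNA → oligo(dT) RT → PCR → FAM primer extension → HpaI cut → CE. Bidirectional fit vs DMSO.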

[18] = ATG_FoxO_CIS: Attagene CIS-FACTORIAL HepG2 Assay for human Forkhead box O (FoxO) (AID 2282943); conditions: HepG2 Attagene cis-reporter, FoxO element, mRNA; actives raise or lower the signal
In short: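 HepG2 cells transiently transfected with cis-promoter-driven multiple reporter transcription units; 24 h after chemical dosing, reporter mRNA quantified by RT-PCR, fluorescent primer extension, HpaI digestion and capillary electrophoresis. Bidirectional fitting versus DMSO baseline.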

[19] = ATG_GATA_CIS: Attagene CIS-FACTORIAL HepG2 Assay for human GATA Binding Protein (AID 2282944); conditions: HepG2 GATA cis-element reporter, Attagene multiplex mRNA; actives raise or lower the signal
In short: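 Transient MRTU transfection, HepG2, 24 h compound exposure. Total RNA → oligo(dT) RT → PCR → 6-FAM primer extension → HpaI cut → CE. Bidirectional fit vs DMSO.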

[20] = ATG_GLI_CIS: Attagene CIS-FACTORIAL HepG2 Assay for human Zinc Finger Protein GLI1 (AID 2282945); conditions: HepG2, Attagene cis-factorial reporter mRNA, GLI element; actives raise or lower the signal
In short: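 HepG2 cells transiently transfected with cis-promoter multiplexed reporter units report endogenous transcription factor activity. After 24 h chemical exposure, reporter mRNA was quantified by RT-PCR, 6-FAM labelling, HpaI digestion and capillary electrophoresis, with bidirectional fitting against DMSO.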

Measured: outcome

O=Cc1ccc(CO)o1
inactive: all assays above
